The values that follow come from PubChem BioAssay (EPA / NIEHS).

Read-out in experiment [1]: Interferon-gamma inducible Protein 10 (IP10), CXCL10 (gene 3627)
Kind of experiment: BSK_hDFCGF_IP10: BioMAP Diversity Plus: hDFCGF Assay for Interferon-gamma inducible Protein 10 (IP10) Biomarker Activity (AID 2283053). Conditions: primary human foreskin fibroblasts; actives raise or lower the signal. The gist of the method: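 ELISA quantification of IP-10 after a 24 h chemical exposure of human dermal foreskin fibroblast primary cultures. Both increases and decreases versus DMSO fitted.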

Read-out in experiment [2]: Urokinase-type plasminogen activator receptor (uPAR), PLAUR (gene 5329)
Kind of experiment: BSK_CASM3C_uPAR: BioMAP Diversity Plus: CASM3C Assay for Urokinase-type plasminogen activator receptor (uPAR) Biomarker Activity (AID 2283054).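 Further: cell-surface uPAR protein level quantified by ELISA.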 Conditions: primary human coronary artery smooth muscle cells; actives raise or lower the signal.

Read-out in experiment [3]: Vascular cell adhesion molecule 1 (VCAM1), VCAM1 (gene 7412)
The experiment is described as follows: BSK_CASM3C_VCAM1: BioMAP Diversity Plus: CASM3C Assay for Vascular cell adhesion molecule 1 (VCAM1) Biomarker Activity (AID 2283055).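 Further: VCAM-1 protein level quantified by ELISA on the cells.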 Conditions: primary human coronary artery smooth muscle cells; actives raise or lower the signal.

Read-out in experiment [4]: Collagen III, COL3A1 (gene 1281)
The experiment is described as follows: BSK_hDFCGF_CollagenIII: BioMAP Diversity Plus: hDFCGF Assay for Collagen III Biomarker Activity (AID 2283056). Conditions: primary human foreskin fibroblasts; actives raise or lower the signal. The method, boiled down: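 Human foreskin primary fibroblasts were exposed to test chemicals for 24 h, after which collagen III was quantified by ELISA. Activity was fitted bidirectionally against DMSO as negative control and baseline.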

Read-out in experiment [5]: Epidermal growth factor receptor (EGFR), EGFR (gene 1956)
Kind of experiment: BSK_hDFCGF_EGFR: BioMAP Diversity Plus: hDFCGF Assay for Epidermal growth factor receptor (EGFR) Biomarker Activity (AID 2283057). Conditions: primary human foreskin fibroblasts; actives raise or lower the signal. The gist of the method: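 EGFR levels by ELISA in human dermal fibroblast cultures, 24 h post-treatment, fitted bidirectionally versus DMSO. Parallel wells stained with sulforhodamine B to detect overt cytotoxicity.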

A short description of experiment [6]: BSK_hDFCGF_Proliferation: Cell Proliferation Assessment in the BioMAP Diversity Plus: hDFCGF Assay (AID 2283059).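 Further: curves fitted for both rise and fall of signal versus DMSO baseline.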 Conditions: primary human foreskin fibroblasts. The method, boiled down:
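Primary human foreskin fibroblasts, sub-confluent; […]; 10% TCA fix, 0.1% SRB stain, A560 total protein. Gain/loss fitted bidirectionally vs DMSO control.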

Read-out in experiment [7]: Macrophage colony-stimulating factor (MCSF), CSF1 (gene 1435)
Kind of experiment: BSK_hDFCGF_MCSF: BioMAP Diversity Plus: hDFCGF Assay for Macrophage colony-stimulating factor (MCSF) Biomarker Activity (AID 2283060). Conditions: primary human foreskin fibroblasts; actives raise or lower the signal. The method, boiled down: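 Human foreskin primary fibroblasts were treated with test chemical for 24 h, and M-CSF was then measured by ELISA. Data were fitted bidirectionally against DMSO as the negative control and activity baseline.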

Experiment [8] in a line: BSK_hDFCGF_SRB: Viability Assessment in the BioMAP Diversity Plus: hDFCGF Assay (AID 2283061).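 Further: cells exposed to compound for 24 h before the read.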 Conditions: primary human foreskin fibroblasts. The method, boiled down: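 Human foreskin primary fibroblasts were treated with compound and assessed 24 h after dosing. Total protein was measured by sulforhodamine B staining (0.1% SRB after 10% TCA fixation, 560 nm read) as a cytotoxicity marker, with bidirectional fitting against DMSO baseline.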

Read-out in experiment [9]: TIMP metallopeptidase inhibitor 1 (TIMP1), TIMP1 (gene 7076)
Kind of experiment: BSK_hDFCGF_TIMP1: BioMAP Diversity Plus: hDFCGF Assay for TIMP metallopeptidase inhibitor 1 (TIMP1) Biomarker Activity (AID 2283062). Conditions: primary human foreskin fibroblasts; actives raise or lower the signal. The method, boiled down:
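Primary human foreskin fibroblasts in the hDFCGF system were dosed with compound for 24 h, then TIMP-1 was measured by ELISA. Activity was fitted bidirectionally relative to DMSO control; parallel SRB staining assessed cytotoxicity.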

Read-out in experiment [10]: Monokine induced gamma interferon (MIG), CXCL9 (gene 4283)
Kind of experiment: BSK_hDFCGF_MIG: BioMAP Diversity Plus: hDFCGF Assay for Monokine induced gamma interferon (MIG) Biomarker Activity (AID 2283063). Conditions: primary human foreskin fibroblasts; actives raise or lower the signal. The gist of the method: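 ELISA read-out of MIG from primary human dermal fibroblasts 24 h post-dosing. Gain or loss of signal fitted bidirectionally, DMSO as baseline.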

Read-out in experiment [11]: Matrix Metallopeptidase 1 (MMP1), MMP1 (gene 4312)
Kind of experiment: BSK_hDFCGF_MMP1: BioMAP Diversity Plus: hDFCGF Assay for Matrix Metallopeptidase 1 (MMP1) Biomarker Activity (AID 2283064). Conditions: primary human foreskin fibroblasts; actives raise or lower the signal. The gist of the method:
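ELISA read-out of MMP1 from human foreskin fibroblasts (primary skin cells), 24 h post-dose. Gain or loss of signal was fitted bidirectionally versus DMSO negative control; cytotoxicity was checked by SRB in parallel cultures.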

Read-out in experiment [12]: Vascular cell adhesion molecule 1 (VCAM1), VCAM1 (gene 7412)
Kind of experiment: BSK_hDFCGF_VCAM1: BioMAP Diversity Plus: hDFCGF Assay for Vascular cell adhesion molecule 1 (VCAM1) Biomarker Activity (AID 2283065).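 On AC50: VCAM-1 protein level quantified by ELISA after 24 h chemical exposure.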 Conditions: primary human foreskin fibroblasts; actives raise or lower the signal. The gist of the method: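 Primary human foreskin fibroblasts (hDFCGF system) were dosed with chemical and VCAM-1 was measured by ELISA 24 h later. Bidirectional curve fitting used DMSO as negative control and activity baseline.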

Read-out in experiment [13]: Plasminogen activator inhibitor-1 (PAI1), SERPINE1 (gene 5054)
Kind of experiment: BSK_hDFCGF_PAI1: BioMAP Diversity Plus: hDFCGF Assay for Plasminogen activator inhibitor-1 (PAI1) Biomarker Activity (AID 2283066). Conditions: primary human foreskin fibroblasts; actives raise or lower the signal. The method, boiled down: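 PAI-1 levels in human dermal foreskin fibroblasts were quantified by ELISA 24 h after dosing, with gain or loss analysed against DMSO. Overt cytotoxicity was checked by sulforhodamine B total-protein staining in parallel cultures.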

Read-out in experiment [14]: Intercellular Adhesion Molecule 1 (ICAM1), ICAM1 (gene 3383)
The experiment is described as follows: BSK_KF3CT_ICAM1: BioMAP Diversity Plus: KF3CT Assay for Intercellular Adhesion Molecule 1 (ICAM1) Biomarker Activity (AID 2283067). Conditions: primary human keratinocytes with fibroblasts; actives raise or lower the signal. The method, boiled down:
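Human keratinocyte plus foreskin fibroblast primary co-culture was exposed to chemical for 24 h. ICAM-1 was then quantified by ELISA, and the data were fit bidirectionally against DMSO as the negative control and baseline.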

Read-out in experiment [15]: Interferon-gamma inducible Protein 10 (IP10), CXCL10 (gene 3627)
Kind of experiment: BSK_KF3CT_IP10: BioMAP Diversity Plus: KF3CT Assay for Interferon-gamma inducible Protein 10 (IP10) Biomarker Activity (AID 2283068). Conditions: primary human keratinocytes with fibroblasts; actives raise or lower the signal. The method, boiled down:
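In a primary skin co-culture of keratinocytes and fibroblasts, IP-10 is quantified by ELISA at 24 h after dosing. SRB staining of parallel wells monitors overt toxicity. Curves are fitted both directions against DMSO.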

Experiment [16] in a line: BSK_KF3CT_SRB: Viability Assessment in the BioMAP Diversity Plus: KF3CT Assay (AID 2283069).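 Further: fitted for both signal gain and loss against DMSO baseline.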 Conditions: primary human keratinocytes with fibroblasts. The gist of the method: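 SRB read-out at 560 nm (0.1% stain, TCA-fixed cells) gauges overt cytotoxicity in a human skin keratinocyte–fibroblast co-culture 24 h post-dosing. Signal change was fitted bidirectionally relative to DMSO control.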

Read-out in experiment [17]: Interleukin-1 alpha (IL1a), IL1A (gene 3552)
Kind of experiment: BSK_KF3CT_IL1a: BioMAP Diversity Plus: KF3CT Assay for Interleukin-1 alpha (IL1a) Biomarker Activity (AID 2283070). Conditions: primary human keratinocytes with fibroblasts; actives raise or lower the signal. The method, boiled down: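 Primary skin co-culture (keratinocytes, foreskin fibroblasts), 24 h exposure; ELISA for IL-1a; bidirectional curve fit vs DMSO.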

Read-out in experiment [18]: TIMP metallopeptidase inhibitor 2 (TIMP2), TIMP2 (gene 7077)
The experiment is described as follows: BSK_KF3CT_TIMP2: BioMAP Diversity Plus: KF3CT Assay for TIMP metallopeptidase inhibitor 2 (TIMP2) Biomarker Activity (AID 2283071). Conditions: primary human keratinocytes with fibroblasts; actives raise or lower the signal. The method, boiled down: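 TIMP-2 measured by ELISA at 24 h in human keratinocyte/fibroblast primary co-cultures exposed to chemicals. Both increases and decreases were fitted against DMSO. Parallel cultures were stained with SRB for total protein as an overt-cytotoxicity check.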

Read-out in experiment [19]: Transforming growth factor beta 1 (TGFb1), TGFB1 (gene 7040)
Kind of experiment: BSK_KF3CT_TGFb1: BioMAP Diversity Plus: KF3CT Assay for Transforming growth factor beta 1 (TGFb1) Biomarker Activity (AID 2283072). Conditions: primary human keratinocytes with fibroblasts; actives raise or lower the signal. The method, boiled down:
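ELISA quantifies TGF-b1 at 24 h post-dose in a primary human skin co-culture of keratinocytes and fibroblasts, with gain or loss judged against DMSO. Parallel SRB total-protein staining flags overt cytotoxicity.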

Read-out in experiment [20]: Interleukin-8 (IL8), CXCL8 (gene 3576)
The experiment is described as follows: BSK_hDFCGF_IL8: BioMAP Diversity Plus: hDFCGF Assay for Interleukin-8 (IL8) Biomarker Activity (AID 2283058). Conditions: primary human foreskin fibroblasts; actives raise or lower the signal. The gist of the method: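 hDFCGF human dermal fibroblasts; 24 h chemical exposure; IL-8 by ELISA; bidirectional curve fit vs DMSO baseline; gain or loss of signal scored.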

The structures appear in SMILES notation. Calls of active or inactive are those of the source. How the source made its calls: active means hit-call score of the fitted dose curve at least 0.9, where 1 is the maximum; inactive means score below 0.9.

As for `CCOP(=S)(OCC)Oc1nc(Cl)c(Cl)cc1Cl`, the half-maximal activity concentration (AC50) (as a rule, the midpoint of the concentration-response curve, whichever way the signal moves) in [1] is 20 µM (active); in experiment [4] it was 9.2 µM (active); in [6], 14.9 µM (active); in experiment [7], 11.9 µM (active); in experiment [11], 4.93 µM (active); in [12], 7.1 µM (active). The concentration at half-maximal activity (AC50) in experiment [13] is 13.3 µM (active). Besides, the outcome in [2], in experiment [3], in experiment [5], in experiment [8], in experiment [9] and in experiment [10] was inactive. Also, the result in experiment [14], in experiment [15], in experiment [16], in experiment [17], in experiment [18] and in experiment [19] was inactive.

For `CC(=O)C(Cl)C(=O)N(C)C` (stereo unspecified), the outcome in experiment [1], in [2], in [5], in [8], in experiment [9] and in experiment [10] was inactive. Moreover, the outcome in experiment [11], in [12], in experiment [13], in experiment [14], in experiment [15] and in experiment [16] was inactive. Also, the outcome in [18] and in experiment [19] was inactive. Also, the AC50 in experiment [3] is 12 µM (active); in [4] it was 13.8 µM (active); in experiment [6] it was 26 µM (active); in [17] it was 13.9 µM (active).

Turning to `O=C(Nc1ccc2[nH]ccc2c1)c1cc2cc(F)ccc2n1Cc1cccc(F)c1`, the AC50 was 3.33 µM (active) in experiment [1]; 14.6 µM (active) in experiment [2]; 29.2 µM (active) in experiment [3]; 1.93 µM (active) in experiment [4]; 5.96 µM (active) in experiment [20]; 2.53 µM (active) in experiment [6]. In addition, the AC50 in [7] is 3.18 µM (active); in experiment [8], 3.36 µM (active); in experiment [9] it was 3.93 µM (active); in experiment [10] it was 4.77 µM (active); in [11] it was 3.37 µM (active); in experiment [12], 2.65 µM (active). For the same molecule, the AC50 in [13] was 2.69 µM (active); in [14] it was 8.14 µM (active); in experiment [15] it was 7.21 µM (active); in experiment [16], 5.91 µM (active); in experiment [17], 6.68 µM (active); in experiment [18], 7.19 µM (active). For the same molecule, the AC50 in experiment [19] is 6.88 µM (active).
